PubChem BioAssay
Activity calls are given as the source filed them. Unless noted, the rule behind the calls is not given here.

Key:
[1] = HepG2 liver cancer cell viability effects, profiling panel, resazurin fluorescence, 24 h, PK04 Diversity Set (AID 1172); conditions: higher = more signal
[2] = basal S. cerevisiae growth modulation, no modifier, primary screen, OD600, strain BY4716, 24 h, basal condition (AID 1173); conditions: OD600, 24 h, higher = more signal, called active from +8 up or from −8 down
[3] = MM1S myeloma cell viability, profiling panel, resazurin fluorescence, basal, 24 h, PK04 Diversity Set (AID 1174); conditions: higher = more signal, called active from +8 up or from −8 down;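 note: MM1S multiple myeloma cell line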
[4] = biological target: Dihydroorotate dehydrogenase (quinone), mitochondrial (Plasmodium falciparum (isolate 3D7)) (UniProt Q08210); assay: PfDHODH enzyme inhibitors, primary screen, biochemical, C-terminal His tag, absorbance 600 nm (AID 1175); conditions: DCIP absorbance 600 nm, higher = more signal, called active from +8 up or from −8 down;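 note: recombinant parasite enzyme with a five histidine tag at its C terminus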
Chain of Dihydroorotate dehydrogenase (quinone), mitochondrial (Plasmodium falciparum (isolate 3D7)) (Q08210 whole entry, looked up): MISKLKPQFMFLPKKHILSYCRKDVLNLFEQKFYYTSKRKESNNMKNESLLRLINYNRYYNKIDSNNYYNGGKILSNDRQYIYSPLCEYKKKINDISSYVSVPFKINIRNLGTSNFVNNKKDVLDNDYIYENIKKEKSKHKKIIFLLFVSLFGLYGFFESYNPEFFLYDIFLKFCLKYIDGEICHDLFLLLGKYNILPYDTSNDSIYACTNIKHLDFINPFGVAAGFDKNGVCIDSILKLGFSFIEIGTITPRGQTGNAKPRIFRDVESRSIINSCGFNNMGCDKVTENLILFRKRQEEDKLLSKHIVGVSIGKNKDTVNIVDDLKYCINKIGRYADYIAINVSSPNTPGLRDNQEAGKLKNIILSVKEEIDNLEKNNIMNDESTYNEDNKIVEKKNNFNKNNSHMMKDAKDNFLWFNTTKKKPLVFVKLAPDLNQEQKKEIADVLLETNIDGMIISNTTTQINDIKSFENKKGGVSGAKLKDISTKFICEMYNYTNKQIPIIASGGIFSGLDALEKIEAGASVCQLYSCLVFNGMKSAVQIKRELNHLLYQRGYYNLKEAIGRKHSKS

[5] = P. aeruginosa biofilm formation inhibitors, primary screen, strain PAO1, LB-PBS medium, absorbance 600 nm (AID 1176); conditions: P. aeruginosa PAO1 growth/biofilm, A600, 12 h; higher = more signal
[6] = S. cerevisiae RM11-1a growth modifiers, primary screen, strain RM11-1a, OD600, basal, 24 h (AID 1177); conditions: OD600, 24 h, higher = more signal, called active from +8 up or from −8 down;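 note: cultures grown under basal conditions with no added stressor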
[7] = E. coli acrAB mutant growth effects, primary screen, E. coli filamentation inducers, strain DRC39, OD650, 24 h (AID 1178); conditions: higher = more signal, called active from +8 up or from −8 down;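 note: growth measured as culture turbidity by optical density at 650 nm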
[8] = E. coli acrAB mutant growth effects, primary screen, E. coli filamentation inducers, strain DRC39, OD650, 48 h (AID 1179);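 note: screen aims at cell division blockers that make cells filament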; conditions: E. coli DRC39 delta-acrAB growth, higher = more signal, called active from +8 up or from −8 down
[9] = RPMI8226 myeloma cell viability, profiling panel, resazurin fluorescence, basal, 24 h, PK04 Diversity Set (AID 1180); conditions: higher = more signal;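 note: RPMI8826 multiple myeloma cell line at 5000 cells per well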
[10] = biological target: E3 ubiquitin-protein ligase XIAP (Homo sapiens) (UniProt P98170); assay: XIAP binders, primary screen, biophysical, small-molecule microarray, fluorescence 635 nm (AID 1181); conditions: small-molecule microarray binding, higher = more signal;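 note: score merges 667 nm emission and signal to noise over triplicate slides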
Chain of E3 ubiquitin-protein ligase XIAP (Homo sapiens) (P98170 whole entry, looked up): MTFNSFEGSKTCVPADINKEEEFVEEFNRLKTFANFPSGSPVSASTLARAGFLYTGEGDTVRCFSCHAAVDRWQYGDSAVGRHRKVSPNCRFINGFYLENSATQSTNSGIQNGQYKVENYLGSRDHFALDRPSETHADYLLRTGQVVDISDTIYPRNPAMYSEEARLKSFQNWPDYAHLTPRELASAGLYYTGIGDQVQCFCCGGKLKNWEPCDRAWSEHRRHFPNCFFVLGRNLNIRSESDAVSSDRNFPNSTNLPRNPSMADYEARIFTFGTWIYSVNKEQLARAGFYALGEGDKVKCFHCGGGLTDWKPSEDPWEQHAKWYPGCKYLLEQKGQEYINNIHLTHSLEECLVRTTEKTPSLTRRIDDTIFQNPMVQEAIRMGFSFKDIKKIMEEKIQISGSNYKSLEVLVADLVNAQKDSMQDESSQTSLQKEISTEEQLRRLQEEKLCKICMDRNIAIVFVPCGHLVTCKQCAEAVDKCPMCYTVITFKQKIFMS

[11] = tested on: XIP peptide (Xip251-270) binding; assay: small-molecule binders of XIP peptide, primary screen, biochemical, small-molecule microarray, fluorescence 635/667 nm, 0.1 µg/mL protein (AID 1182); conditions: fluorescent protein binding, 635 nm, higher = more signal, called active from +8 up or from −8 down
XIP peptide (Xip251-270) = assay: small-molecule binders of XIP peptide, primary screen, biochemical, small-molecule microarray, fluorescence 635/667 nm, 0.5 µg/mL protein (AID 1183); conditions: small-molecule microarray binding, fluorescence 635 nm; higher = more signal
[12] = Plasmodium falciparum growth inhibition, primary screen, strain 3D7, DAPI fluorescence, 100 nL (AID 1184);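 note: parasites grown inside human red blood cells in medium with human serum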; conditions: P. falciparum 3D7 growth, 3 d, higher = more signal
[13] = biological target: Homeobox protein Hox-A13 (Mus musculus) (UniProt Q62424); assay: inhibitors of HoxA13-DNA binding, primary screen, biochemical, fluorescence polarization, labeled oligonucleotide (AID 1185); conditions: 15 min, higher = more signal, called active from +8 up or from −8 down
Chain of Homeobox protein Hox-A13 (Mus musculus) (Q62424 whole entry, looked up): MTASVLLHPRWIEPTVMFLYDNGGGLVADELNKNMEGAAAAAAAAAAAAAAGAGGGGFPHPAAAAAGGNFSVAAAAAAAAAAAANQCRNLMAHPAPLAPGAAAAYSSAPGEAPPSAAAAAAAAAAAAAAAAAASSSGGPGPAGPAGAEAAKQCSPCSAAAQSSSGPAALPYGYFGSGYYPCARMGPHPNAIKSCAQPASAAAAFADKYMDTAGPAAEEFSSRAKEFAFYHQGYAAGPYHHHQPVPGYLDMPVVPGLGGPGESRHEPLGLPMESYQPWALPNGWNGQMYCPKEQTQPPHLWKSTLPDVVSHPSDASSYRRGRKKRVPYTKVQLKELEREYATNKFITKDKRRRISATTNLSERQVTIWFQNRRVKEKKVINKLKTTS

[14] = inhibitors of hydroxyurea-induced Chk1 phosphorylation, primary screen, imaging, HeLa, phospho-Chk1 antibody, percent positive cells (AID 1186); conditions: hydroxyurea-induced phospho-Chk1 immunofluorescence imaging, higher = more signal
[15] = inhibitors of hydroxyurea-induced Chk1 phosphorylation, primary screen, imaging, HeLa, phospho-Chk1 nuclear intensity (AID 1187); conditions: hydroxyurea-induced phospho-Chk1 immunofluorescence imaging, higher = more signal

Structure (SMILES) | z-score [1] | z-score [2] | z-score [3] | composite z-score [4] | z-score [5] | z-score [6] | z-score [7] | z-score [8] | z-score [9] | composite z-score [10] | composite z-score [11] | composite z-score (XIP peptide (Xip251-270)) | z-score [12] | z-score [13] | z-score [14] | z-score [15]
CC[C@@H]1C=C(C(=O)O)[C@H](c2ccc(C)cc2)N1S(=O)(=O)c1ccc(C)cc1 | 0.675 | 0.174 (inactive) | 0.0178 (inactive) | -1.85 (inactive) | -0.433 (inactive) | -0.66 (inactive) | -0.303 (inactive) | 0.637 (inactive) | -0.0794 | 0.0701 | -0.143 (inactive) | 0.468 | 1.14 | -1.69 (inactive) | 0.723 (inactive) | 0.909 (inactive)
COCC(=C=CC[C@H](O)c1cccc(OCCO)c1)C[C@H](O)c1cc(Cl)cc(Cl)c1O | 1.13 | -2.5 (inactive) | 0.685 (inactive) | -0.492 (inactive) | 0.625 (inactive) | 0.337 (inactive) | 0.679 (inactive) | 0.477 (inactive) | 0.159 | -0.0669 | 0.378 (inactive) | 0.825 | -0.366 | -4.71 (inactive) | 0.144 (inactive) | 0.532 (inactive)
COC(=O)c1c2oc(c1C(=O)OC)C(=O)NC1(CCCCC1)c1cn(nn1)C[C@H](Cc1ccccc1)NC(=O)N[C@H](CO)CC2 | 1.68 | -0.861 (inactive) | 0.911 (inactive) | -0.805 (inactive) | 0.383 (inactive) | -0.0499 (inactive) | 1.09 (inactive) | 1.66 (inactive) | 0.456 | -0.118 | 0.064 (inactive) | -0.271 | 0.196 | -4.41 (inactive) | -0.0736 (inactive) | -0.183 (inactive)
C=CC[C@]12N=C(c3ccc(OCCCO)cc3)O[C@H]1c1ccccc1N(CCS(=O)(=O)c1ccccc1)C2=O | 1.49 | -0.298 (inactive) | -1.58 (inactive) | 0.0191 (inactive) | -0.0988 (inactive) | 1.05 (inactive) | 0.611 (inactive) | -0.0546 (inactive) | -0.585 | -0.271 | 3.59 (inactive) | 0.708 | -1.57 | -2.59 (inactive) | -0.382 (inactive) | -0.315 (inactive)
COc1cc(CO)cc(I)c1O[C@H]1C=C(C(=O)NCCO)C[C@@H](NC[C@@H]2CCCO2)[C@@H]1O | 0.773 | -0.813 (inactive) | -0.292 (inactive) | 0.459 (inactive) | 0.0694 (inactive) | 0.683 (inactive) | 1.16 (inactive) | 0.915 (inactive) | 0.577 | -0.13 | 0.546 (inactive) | 0.711 | -1.22 | -6.95 (inactive) | -0.399 (inactive) | -1.01 (inactive)
C=CC[C@@]1(C(=O)N2CCCCC2)N=C(c2ccc(OCCCO)cc2)O[C@@H]1c1ccccc1N=[N+]=[N-] | -0.355 | -1.02 (inactive) | -1.62 (inactive) | 0.479 (inactive) | 0.302 (inactive) | 0.597 (inactive) | 0.985 (inactive) | -0.682 (inactive) | -0.963 | 0.13 | 0.195 (inactive) | 0.602 | -1.94 | -2.64 (inactive) | -0.679 (inactive) | -0.667 (inactive)
COC(=O)[C@@]1(Cc2ccccc2)[C@H]2c3cc(C(=O)N4CCCC4)n(Cc4c(CO)[nH]cc(C)c4=O)c3C[C@H]2CN1C(=O)c1ccccc1 | -0.789 | 1.01 (inactive) | -0.74 (inactive) | 0.255 (inactive) | 0.287 (inactive) | 0.624 (inactive) | -0.384 (inactive) | 0.156 (inactive) | -0.467 | 0.406 | -0.528 (inactive) | 0.704 | -1.46 | -5.81 (inactive) | 0.754 (inactive) | 0.672 (inactive)
